# In PMC6792352, “Limited Chemical Structural Diversity Found to Modulate Thyroid Hormone Receptor in the Tox21 Chemical Library” (Environmental Health Perspectives, 2019):
# Counter-ions that a name gives are not always drawn.
# Test system: thyroid hormone receptor (endogenous TRα and TRβ)
# Set-up: species or system GH3-TRE-Luc (rat pituitary); GH3-TRE-Luc luciferase reporter, antagonist mode against 1 nM T3, loss of signal, qHTS
# Settings: read-out: Average AC50 (uM) GH3-TRE-Antag, antagonist mode, 1 nM T3, no GH3 cytotoxicity hit
row,Structure (SMILES),AC50
1,CC(C)N(C(=O)COc1nnc(C(F)(F)F)s1)c1ccc(F)cc1 [Flufenacet],53.2 µM
2,CCCCCCCCCCCCSC#N [Lauryl thiocyanate],42.6 µM
3,C[C@@H]1C[C@H]2[C@@H]3C[C@H](F)C4=CC(=O)C(Cl)=C[C@]4(C)[C@@]3(F)[C@@H](O)C[C@]2(C)[C@@]1(O)C(=O)CO [Halometasone hydrate],33.2 µM
4,COc1ccc(O)cc1 [4-Methoxyphenol],> 50 µM
5,OC[C@H]1O[C@@H](n2cnc3c(=S)nc[nH]c32)[C@H](O)[C@@H]1O [Thioinosine],21.8 µM
6,N=c1c[n+](N2CCOCC2)[n-]o1 [3-Morpholinosydnonimine hydrochloride],52.1 µM
7,NNc1nnc(Cc2ccncc2)c2ccccc12 [Picodralazine],3.28 µM
8,CC1(C)S[C@@H]2[C@H](NC(=O)[C@H](N)c3ccccc3)C(=O)N2[C@H]1C(=O)OC1OC(=O)c2ccccc21 (stereo partly shown) [Talampicillin hydrochloride],> 20 µM
9,COCC(C)N(C(=O)CCl)c1c(C)csc1C (stereo not shown) [Dimethenamid],> 50 µM
10,CC(C)[C@@H](C)/C=C/[C@@H](C)[C@H]1CC[C@H]2/C(=C/C=C3\C[C@@H](O)CC[C@@H]3C)CCC[C@]12C [Dihydrotachysterol],26.8 µM
11,"CC(=O)OC(c1ccccc1)C(Cl)(Cl)Cl (stereo not shown) [2,2,2-Trichloro-1-phenylethyl acetate]",55.4 µM
12,CCc1cccc(C)c1N(C(=O)CCl)C(C)COC (stereo not shown) [Metolachlor],77 µM
13,CN1CCN2c3ncccc3Cc3ccccc3C2C1 (stereo not shown) [Mirtazapine],15.4 µM
